± gives the standard deviation. Whole data set: some 8,200 sequences, median “pre-steady-state target cleavage rate” near 0.024, cut for the highest 2% near 1.3. The entries come from a sample that favours the highest values as a whole.
Test system: MIWI (PIWIL1) piRISC loaded with L1MC piRNA (30 nt)
Experiment: pre-steady-state target cleavage rate (min^-1); MIWI and MILI are mouse PIWI proteins and EfPiwi is from a freshwater sponge; tags in brackets are library labels; higher = faster piRNA-guided slicing of the target
Conditions: guide: L1MC piRNA 5'p-UAACUAAAUACUAUGCAAGCUGUAGGUCCU
Summary of the method: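 Cleave-'n-Seq: a transcribed, DNA-blocked target RNA library (0.1 nM) was mixed with 1 nM active affinity-purified piRISC carrying one synthetic guide, with or without 500 nM GTSF1 partner protein, in HEPES–potassium acetate buffer at 33 °C for 0–8 or 0–960 min. Uncleaved targets were sequenced and normalised to depth and to weakly complementary targets. Three trials were pooled, and k3 was capped at 0.0001 min^-1. The pre-steady-state cleavage rate came from a burst-and-steady-state fit.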

[1] = auxiliary factor: 500 nM mouse GTSF1
[2] = auxiliary factor: none (no GTSF1)

Row | Sequence | pre-steady-state target cleavage rate [1] | pre-steady-state target cleavage rate [2]
1 | UCCACCUACAGCUUGCAUAGUAUAUACAAA | 0.413 ± 0.089 | –
2 | UGGACCAUGAGCUUGCAUAGUAUUUAGUAA | 0.675 ± 0.045 | 0.0285 ± 0.0075
3 | AGGACCUACAGCUAGCAUAGUAUUUACAAA | 0.474 ± 0.071 | –
4 | AGGAGCUACAGCUUGGAUAGUAUUUAGUUA | 1.17 ± 0.081 | 0.0558 ± 0.0094
5 | AGGACCUACAGCUUGGAUAGUAUAUAGUUA | 0.736 ± 0.053 | 0.0336 ± 0.0076
6 | AGGACCUACAGGUAGCAUAGUAUUUAGUUA | 1.04 ± 0.054 | 0.00995 ± 0.0022
7 | UGGACCAACAGCUUGCAUAGUAUUUAGUAA | 1.17 ± 0.06 | 0.0641 ± 0.015
8 | AGGAGCUACAGCAUGCAUAGUAUUUAGUUA | 1.37 ± 0.058 | 0.0574 ± 0.01
9 | UCCUGCUAGAGCUUGCAUACUAUUUAGUUA | 0.248 ± 0.03 | 0.0221 ± 0.0058
10 | UCGACCUACAGCUUGCUAGUAUUUAGUUA | 0.219 ± 0.061 | –
11 | AGGACCUACAGCUUGCAUGAGUAUUUAGUUA | 0.194 ± 0.068 | –
12 | UCGACCUAACAGCUUGCAUAGUAUUUAGUUA | 1.15 ± 0.069 | 0.0849 ± 0.017
13 | UCCUGGUACAGCUUGCAUAGUAUUUAGAUUA | 0.179 ± 0.046 | 0.0165 ± 0.0061
14 | UCGACGUACAGCUUGCAUAGUAUUUAGUAA | 1.01 ± 0.062 | 0.0599 ± 0.011
15 | UCGACCUACAGCUUGCGUAGUAUUUAGUUA | 1.86 ± 0.066 | 0.0695 ± 0.018
16 | UCCUGCUACAGCUUGCAUUGUAUUAAGUUA | 0.502 ± 0.038 | 0.00942 ± 0.0021

Row | Sequence | pre-steady-state target cleavage rate [1] | pre-steady-state target cleavage rate [2]
17 | UCCUGCUACAGCUUGCUUAGAAUUUAGUUA | 0.247 ± 0.026 | 0.00845 ± 0.0029
18 | UGGACCUACAGCUUGCAAUAGUAUUUAGUUA | 0.0655 ± 0.011 | –
19 | UGGACCUACACGUUGCAUAGUAUUUAGUAA | 0.575 ± 0.039 | 0.00987 ± 0.0024
20 | UCCAGCUACAGCUUGCAUAGUAUUUAGUUA | 0.682 ± 0.042 | 0.0438 ± 0.0056
21 | UCGACCUACGGCUUGCAUAGUAUUUAGUUA | 1.35 ± 0.053 | 0.069 ± 0.011
22 | UCGACCUACAGCUUGCAUAGUAUUCUAGUUA | 0.882 ± 0.094 | 0.0316 ± 0.0072
23 | UGGACCUACGGCUUGCAUAGUAUUUAGUUA | 1.44 ± 0.1 | 0.0662 ± 0.013
24 | ACGAGCUACAGCUUGCAUAGUAUUUAGUUA | 1.54 ± 0.057 | 0.094 ± 0.016
25 | UCCUGGUACAGCUUGCAUGGUAUUUAGUUA | 0.891 ± 0.058 | 0.0741 ± 0.018
26 | UCCUGGUACAGCUUGCAUAGUAGUUAGUUA | 0.433 ± 0.051 | 0.0224 ± 0.0045
27 | UCCUGCUACAGCUUGCAUAGAAAUUAGUUA | 0.2 ± 0.021 | 0.00609 ± 0.0021
28 | UGGACCUUACAGCUUGCAUAGUAUUUAGUUA | 1.58 ± 0.095 | 0.0853 ± 0.016
29 | AGGACCUACACCUUGCAUAGUAUUUAGUUA | 1.17 ± 0.037 | 0.0855 ± 0.015
30 | UCGAGCUACAGCUUGCAUAGUAUUUUGUUA | 1.06 ± 0.06 | 0.0528 ± 0.0088
31 | AGGACCAACAGCUUGGAUAGUAUUUAGUUA | 1.41 ± 0.059 | 0.0681 ± 0.01
32 | UCCUGGAUCAGCUUGAUAGUAUUUAGUUA | 0.0664 ± 0.007 | 0.00393 ± 0.0017
